A selection: hits, their analogues and other compounds. The true share with any hit is near 2.8%.
PI5P4K alpha inh = inhibitors of human PI5P4K alpha | hit rate 1.2% among 330,000 | PI5P4Kalpha enzyme, ADP-Glo luminescence, 60 min; stronger effect = lower value | max response, %; active = max response of -50% or lower; inconclusive = between -30% and -50%; inactive = -30% or higher; also: value at the top dose of about 77 µM; % is scaled to controls: 0 for no effect and ±100 for the full control effect
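ADP-Glo luminescence end-point after a 60 min room-temperature kinase reaction. PI5P4Kalpha and substrate in HEPES pH 7.4 buffer with EGTA, 0.1% CHAPS and 5% DMSO; ATP at 5 microM final.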
Pol beta inh = blocks human DNA polymerase beta activity; hit rate 1.3% among 340,000; Pol beta primer extension/strand displacement, fluorescence kinetic; P06746; Potency, µM (top dose mostly 114 µM), for the others: top-dose activity change, negative = inhibition, hits mostly inhibitors; also: potency is read from the fitted curve at half-maximal effect; % is scaled to controls: 0 for no effect and ±100 for the full control effect
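10 nM enzyme + cpd, 15 min RT; start with substrate 50 nM final; read 0 min and after 10 min RT. Corrected, normalized data; 4-parameter Hill curve fit.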
POLI inh = DNA polymerase iota (human) inhibition; Pol iota fluorescent replication assay, 10 min; Potency, µM (series often up to 115 µM), without a hit: at the highest dose activity, negative = inhibition, usual class: inhibitors; hit rate 1% among 390,000; also: potency is read from the fitted curve at half-maximal effect
Target sequence (Q9UNA4 whole entry, looked up): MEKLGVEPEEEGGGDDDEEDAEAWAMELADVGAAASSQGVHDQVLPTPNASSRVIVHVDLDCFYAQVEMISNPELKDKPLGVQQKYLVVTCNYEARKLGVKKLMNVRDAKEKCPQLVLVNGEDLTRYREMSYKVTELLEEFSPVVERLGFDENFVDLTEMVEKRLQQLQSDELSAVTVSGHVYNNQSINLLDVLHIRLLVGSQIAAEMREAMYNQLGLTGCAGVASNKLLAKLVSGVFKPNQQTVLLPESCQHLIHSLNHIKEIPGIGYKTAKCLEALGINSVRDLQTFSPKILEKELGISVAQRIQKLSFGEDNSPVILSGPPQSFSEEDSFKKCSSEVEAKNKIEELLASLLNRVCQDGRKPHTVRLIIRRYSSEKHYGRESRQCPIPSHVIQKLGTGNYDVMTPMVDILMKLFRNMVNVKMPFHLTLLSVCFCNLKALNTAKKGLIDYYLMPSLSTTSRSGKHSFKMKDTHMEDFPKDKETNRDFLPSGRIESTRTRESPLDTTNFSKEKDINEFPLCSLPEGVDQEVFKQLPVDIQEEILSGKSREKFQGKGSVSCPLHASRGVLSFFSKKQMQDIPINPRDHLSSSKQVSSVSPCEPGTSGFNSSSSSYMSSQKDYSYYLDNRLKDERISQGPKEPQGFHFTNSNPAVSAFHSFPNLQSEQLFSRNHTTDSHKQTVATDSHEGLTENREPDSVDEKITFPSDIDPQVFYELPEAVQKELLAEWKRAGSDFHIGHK
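Pol iota at 10 nM preincubated 15 min with compounds at room temperature; reaction started with fluorescent substrate, 50 nM final. Fluorescence read kinetically at 0 and 10 min; buffer-only wells as negative control.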
Pol eta inh = blocks human DNA polymerase eta activity | Q9Y253 | recombinant Pol eta, fluorescent DNA replication assay | Potency, µM (series often up to 114 µM), without a hit: top-dose activity change, negative = inhibition, most hits filed as inhibitors | hit rate 1.2% among 390,000; also: potency is read from the fitted curve at half-maximal effect; % is scaled to controls: 0 for no effect and ±100 for the full control effect
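Pol eta (10 nM) was preincubated with compounds for 15 min at room temperature, after which fluorescent replication substrate (50 nM final) was added to start the reaction. Fluorescence was read kinetically at 0 and 10 min.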
Pol kappa inh = inhibitors of human DNA polymerase kappa; Q9UBT6; purified Pol kappa, fluorescent DNA synthesis assay, 10 min; Potency, µM (highest dose often 107 µM), without a hit: top-dose activity, negative = inhibition, hits mostly inhibitors; hit rate 0.53% among 400,000; AID 588579; also: potency is read from the fitted curve at half-maximal effect; % is scaled to controls: 0 for no effect and ±100 for the full control effect
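First, compounds were pin-transferred onto 10 nM Pol kappa. After 15 min at room temperature, substrate was added to 50 nM final. Fluorescence was then measured kinetically at 0 and 10 min.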
FEN1 inh-1 = blocks human flap endonuclease 1. P39748. Recombinant FEN1 flap cleavage, fluorescence, 15 min. Potency, µM (doses to about 114 µM), for inactives: top-dose activity change, negative = inhibition, usual class: inhibitors. hit rate 0.35% among 390,000; also: potency is read from the fitted curve at half-maximal effect; % is scaled to controls: 0 for no effect and ±100 for the full control effect; nearly all actives have a fitted effect of over 65% in size
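Reaction started by adding substrate (50 nM final) to 10 nM enzyme after 15 min room-temperature compound preincubation. Reads at 0 and 15 min, with data normalized and fitted to a four-parameter Hill equation.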
FEN1 inh-2 = FEN1 inhibition, cherry-pick retest. shares compounds with FEN1 inh-1. FEN1 flap cleavage, TAMRA/BHQ2 fluorogenic DNA substrate. Potency, µM, hits mostly inhibitors. hit rate 79% among 880. AID 720498; also: potency is read from the fitted curve at half-maximal effect; nearly all actives have a fitted effect of over 60% in size
ADP-Glo interf = interferes with ADP-Glo detection without enzyme present | shares compounds with PI5P4K alpha inh | ADP-Glo detection counter-screen, luciferase luminescence, no enzyme | Potency, µM (series often up to 76.9 µM), inactives show top-dose activity change, negative = inhibition, actives largely listed as inhibitors | 1,100 tested, under 10 active | AID 743285
An asterisk follows results filed as active; ? = inconclusive; · = no result given; [ ] = remark or other dose. Unless noted, calls follow the shape of the dose curve; as a rule, active = well fitted curve in the direction sought with a large enough effect; inconclusive = small, poorly fitted or top-dose-only effect, or another doubt; inactive = no such curve, though single readings can be large; an effect the other way counts as inactive or inconclusive.

SMILES	PI5P4K alpha inh	Pol beta inh	POLI inh	Pol eta inh	Pol kappa inh	FEN1 inh-1	ADP-Glo interf	others
COc1cc2c(-c3ccc(C)cc3)nc3c(c(C)nn3-c3ccccc3)c2cc1OC	·	33%	33%	-11%	3%	6%	·
COc1cccc(CNC(=O)Cc2ccc(NC(=O)C3=C(C)OCCS3)cc2)c1	-53*	22µM*	?	?	?	-9%	-2%
CCOc1ccccc1NC(=O)Cn1c(=O)n(Cc2ccc(OC)cc2)c(=O)c2oc3ccccc3c21	·	35%	16%	5%	-6%	-3%	·
Cc1nc(N=C(N)N)nc2ccccc12	6	-29%	-10%	10%	11%	?	·	FEN1 inh-2=48*
O=[N+]([O-])c1ccc(/C=N/Nc2nc(N3CCCCCC3)nc(N3CCCCCC3)n2)o1	-18	?	-10%	-18%	-10%	35µM*	·	FEN1 inh-2=38*
CCN(CC)CCNC(=O)c1cc2c(=O)n(C)c3ccccc3c2s1	-1	12%	7%	-7%	17%	50µM*	·	FEN1 inh-2=48*
CCOc1ccc(C(=O)Cn2c(=O)n3nc(CCn4nc(C)cc4C)nc3c3cc(OC)c(OC)cc32)cc1	·	11%	-3%	-4%	-16%[60.1 µM]	17%	·
O=C(OCCc1ccccc1)c1cc(O)c(O)c(O)c1	-18	·	?	5%	45µM*	40µM*	·	FEN1 inh-2=38*
CCN1C(=O)/C(=C/C=C2/SCCN2C)SC1=S	3	6%	-5%	4%	-15%	0%	·
CCOC(=O)C1=C(O)C(=O)C(C(=O)OCC)C1 (stereo unspecified)	-20	·	12%	-16%	0%	4.5µM*	·	FEN1 inh-2=8.5*
NC(=O)c1nc(Nc2ccccc2)sc1NC(=O)c1ccccc1Br	·	-4%	-13%	-2%	-4%[60.1 µM]	0%	·
CCN1/C(=C/c2ccc3cc(C)ccc3[n+]2CC)Sc2ccccc21	-6	?	?	?	-34%	?	·	FEN1 inh-2=19*
CC(C)NC(=O)c1cc(C2CCCCN2S(=O)(=O)c2ccccc2)on1 (stereo unspecified)	3	·	·	·	·	·	·
CN(C)CCCNc1cc(N2CCN(C3CCCCC3)CC2)c2noc3c2c1C(=O)c1ccccc1-3	·	-22%	41%	?	-20%	11µM*	·	FEN1 inh-2=30*
Cc1ccc2c(CC(=O)N3CCN(c4cccc(Cl)c4)CC3)coc2c1C	·	1%	-11%	-11%	-1%	-10%	·
Cc1cc(C)c2oc(-c3cccc(NC(=O)COc4ccc(Cl)cc4C)c3C)nc2c1	·	·	-20%	·	-8%	2%	·
CC1CCN(CCCNC(=O)c2cc3c(Cl)nc4ccccc4c3s2)CC1	-1	24%	-8%	-16%	4%	?	·	FEN1 inh-2=?
COc1ccccc1/C=C1\SC(=S)N(NS(=O)(=O)c2ccccc2)C1=O	-30	-19%	-19%	?	-17%	-16%	·
c1ccc2nc3c(nc2c1)c1ccccc1n3CCN1CCOCC1	·	?	?	2%	-24%	?	·	FEN1 inh-2=?
CC1CCCC(C)N1C(=O)COC(=O)c1ccc([N+](=O)[O-])o1 (stereo unspecified)	1	·	50µM*	50µM*	-13%	?	·	FEN1 inh-2=15*
O=C(Oc1cccc2c(O)cccc12)c1ccco1	-54*	·	?	-6%	-14%	-12%	0%
O=C1c2cccc3cc([N+](=O)[O-])cc(c23)C(=O)N1/N=C/c1ccc(O)cc1O	?	40µM*	?	50µM*	?	?	·	FEN1 inh-2=43*
COc1ccccc1NC(=O)Cc1nnc(SCC(=O)Nc2ccccc2F)n1C	-67*	0%	91%	-16%	0%	2%	-7%
CCOC(=O)c1c(/N=C/c2ccc(OC)cc2O)sc2c1CCN(C)C2	-5	-3%	?	?	?	-23%	·
Cc1ccc(C)c(NC(=O)CSc2sc3c(O)cc(=O)[nH]c3c2C#N)c1	-64*	?	28µM*	20µM*	?	-22%	3%
SMILES	PI5P4K alpha inh	Pol beta inh	POLI inh	Pol eta inh	Pol kappa inh	FEN1 inh-1	ADP-Glo interf	others
COc1ccccc1NC(=O)NC1(C(=O)N2CCC(C)CC2)CCCCC1	3	13%	143%	-18%	-20%	1%	·
O=S(=O)(NCCS(=O)(=O)N1CCN(c2ccccc2)CC1)c1ccc(Br)cc1	·	39%	-18%	18%	-14%[60.1 µM]	6%	·
Nc1nccnc1C(=O)OCC(=O)Nc1ccc2[nH]c(=O)[nH]c2c1	-10	·	20µM*	22µM*	?	?	·	FEN1 inh-2=?
CC(=O)c1sc(Nc2nc3cc4c(cc3s2)OCO4)nc1C	-18	?	106%	-1%	-6%	-24%	·
Cc1cc(C)c2c(N)c(C(=O)Nc3c(C)n(C)n(-c4ccccc4)c3=O)sc2n1	0	15%	16%	2%	-6%	17%	0%
CCN(CC)C(=O)c1sc2c(c1C)c(=O)n(-c1ccc(Cl)c(Cl)c1)c(=O)n2Cc1cc(=O)n2ccccc2n1	·	4%	8%	-26%	2%[60.1 µM]	11%	·
Cn1cc(/C=C/c2cc[n+](C)cc2)c2cc(F)ccc21	-6	?	45%	?	-18%	45µM*	·	FEN1 inh-2=38*
CN(C)c1ccc(C(=O)c2ccc(O)cc2O)cc1	-10	-1%	2%	-5%	-2%	-1%	·
Cc1sc2c(c1C)c(=O)n(CCc1ccccc1)c(=O)n2Cc1cccc(F)c1	·	1%	11%	·	-6%	2%	·
O=C(CSc1nnc(COc2ccc(Cl)cc2)o1)N(c1ccccc1)C1CCS(=O)(=O)C1 (stereo unspecified)	3	·	·	-21%	·	·	·
CCSC1=N/C(=C\c2ccc(C(=O)O)cc2)C(=O)S1	-2	1%	28%	-9%	-7%	-13%	·
Oc1cc2c(cc1C(c1ccc(Cl)c(Cl)c1)N1CCCC1)OCO2 (stereo unspecified)	-74*	-8%	?	-24%	-8%	2%	5%
CCc1c(C)nc(SCc2ccccn2)[nH]c1=O	0	66%	21%	-3%	-3%	3%	·
CCc1nnc(NS(=O)(=O)c2ccc(NC(=S)Nc3ccc(F)cc3)cc2)s1	8	42%	-10%	-5%	-15%	5%	·
O=C(CCS(=O)(=O)c1ccc2c(c1)NC(=O)CS2)NCCc1ccc(Cl)cc1	-60*	7%	17%	-23%	-4%	-9%	0%
CN1CCc2c(sc(/N=C/c3c[nH]c4ccccc34)c2C#N)C1	-15	2%	95%	-18%	-16%	?	·	FEN1 inh-2=?
Cc1ccc2oc(-c3ccc(C)c(NC(=O)/C=C/c4ccco4)c3)nc2c1	·	8%	?	?	-20%	-17%	·
Cc1ccc(-c2noc(-c3ccc(NCc4cccnc4)c([N+](=O)[O-])c3)n2)cc1	·	14%	-13%	-5%	-7%	-16%	·
Cc1nc(-c2ccc(S(=O)(=O)N3CCN(c4ccccc4)CC3)cc2)co1	-3	3%	-10%	3%	-7%	-11%	·
